High-throughput results (PubChem)
C-LANA FP – KSHV C-LANA DNA binding inhibition | 340,000 tested, 0.078% active | inhibition, % at 9 µM | MBP-C-LANA/FAM-LBS DNA binding, fluorescence polarization | AID 504423;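 active means highest replicate inhibition at or above 60% at 9 µM, even if other replicates fall short; inactive means all replicates below 60% inhibition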;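 further: 0% = neutral control wells and 100% = 4 µM acridine orange control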
RTF Ca sens inh – cardiac RTF calcium desensitization | inhibition, % at 7.15 µM | AID 493244 | IANBD-labeled cardiac RTF, Ca2+ fluorescence | 340,000 tested, 0.12% active;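 active means inhibition above the mean inhibition of all tested compounds plus 3 SD, cut at about 17% in these data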;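 further: assay run at fixed EC70 calcium of 1.6 mM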
RTF Ca sens act – cardiac RTF calcium sensitization; IANBD-labeled TnC RTF fluorescence at EC20 calcium; 0% EC20 calcium, 100% full calcium; activation, % at 7.2 µM; 340,000 tested, 0.24% active; AID 493008;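 active means activation above the mean over all tested compounds plus 3 SD, cut at about 30% in these data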;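 further: rise in fluorescence read as greater calcium sensitivity of cardiac thin filaments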
Keap1 Nrf2 FP – Keap1-Nrf2 (human) interaction inhibition. Q14145. Keap1 Kelch-Nrf2 peptide fluorescence polarization, 1536-well. inhibition, % at 9.4 µM. 340,000 tested, 0.15% active. AID 504523; in the data active means inhibition above about 12%;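 further: human Keap1 Kelch domain with fluorescein labeled Nrf2 9mer peptide probe; 0% = neutral control wells and 100% = peptide positive control; higher means more block of Keap1 binding to Nrf2 peptide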
Target sequence (Q14145 whole entry, looked up, the tested form may be a part): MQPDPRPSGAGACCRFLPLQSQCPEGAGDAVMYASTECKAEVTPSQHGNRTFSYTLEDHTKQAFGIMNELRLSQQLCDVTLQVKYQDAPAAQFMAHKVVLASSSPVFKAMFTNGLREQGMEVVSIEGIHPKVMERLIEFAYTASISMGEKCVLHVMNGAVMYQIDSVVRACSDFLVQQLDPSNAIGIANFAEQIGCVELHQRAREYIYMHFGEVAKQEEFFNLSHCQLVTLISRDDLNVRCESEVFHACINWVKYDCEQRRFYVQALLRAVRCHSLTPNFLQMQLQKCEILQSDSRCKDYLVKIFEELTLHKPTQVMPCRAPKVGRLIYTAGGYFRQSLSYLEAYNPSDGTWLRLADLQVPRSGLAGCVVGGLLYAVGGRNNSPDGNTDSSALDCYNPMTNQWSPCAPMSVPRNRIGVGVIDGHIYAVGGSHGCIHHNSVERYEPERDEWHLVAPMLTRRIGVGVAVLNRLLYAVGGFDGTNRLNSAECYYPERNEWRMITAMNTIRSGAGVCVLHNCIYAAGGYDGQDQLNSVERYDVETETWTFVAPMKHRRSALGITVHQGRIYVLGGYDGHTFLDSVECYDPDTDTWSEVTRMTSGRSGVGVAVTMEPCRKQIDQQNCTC
* = called active by the depositor; x = no result given; + = active, no number; ! = a repeat was not active. Only some compounds are listed: those with a hit (about 0.5% of all), similar ones and a draw of the others.

SMILES | C-LANA FP | RTF Ca sens inh | RTF Ca sens act | Keap1 Nrf2 FP
O=C1N[C@@H](Cc2ccccc2)C(=O)N2CCCC12 (stereo partly specified) | -2.4 | -0.2 | -3.5 | -0.5
Nc1ccccc1Oc1ccc2ccccc2c1 | 0.4 | 1.2 | 4.5 | -4.5
O=c1[nH]ncc2c3ccccc3n(Cc3cccc(Cl)c3)c12 | 1.9 | -54.4 | 55.7* | -13.2
CCOC(=O)/C(=C/C=C1\Sc2cc(C)c(C)cc2N1CC)C(C)=O | -19.1 | -208.6 | 160.2* | -20.6
COc1ccccc1NCC(=O)N/N=C/c1c(O)ccc2ccccc12 | 3.3 | 0.3 | -3.3 | -0.4
COc1ccc(/C=c2\s/c(=C/C(=O)c3ccc(C)cc3)[nH]c2=O)cc1OC | 1.9 | -42.0 | 30.1* | -4.2
C=CCOc1ccc(CNc2nn[nH]n2)cc1OC | -1.4 | 7.9 | -2.7 | 0.4
N#C/C(=C\c1ccc(N2CCCCC2)o1)C(N)=O | -17.6 | -57.6 | 55.7* | -57.5
O=C1/C(=C/c2ccc(N3CCCC3)cc2)NC(=S)N1C1CC1 | -4.3 | -151.8 | 55.9* | -32.4
O=C(Nc1ccncc1)C1CCN(S(=O)(=O)c2cccc(C(F)(F)F)c2)CC1 | 0.9 | -9.3 | 1.2 | 2.1
O=c1[nH]c(/C=C/c2ccccc2F)nc2ccccc12 | -1.2 | -1.7 | -3.8 | 3.4
OC(CNc1ncnc2sccc12)c1ccccc1 (stereo unspecified) | 1.6 | -7.3 | -0.3 | -4.8
CC(C)(C)C(=O)/C=c1\[nH]c(=O)/c(=C\c2ccc(F)cc2)s1 | -1.1 | -3.2 | 1.6 | -1.1
CC(C)CC1C(C#N)=C(N)SC(N)=C1C#N | -10.6 | -36.8 | 41.8* | -82.3
COc1ccc(C(=O)c2sc3nc(C)cc(-c4cccs4)c3c2N)cc1OC | 26.1 | -56.6 | 44.5* | 4.9
N#CCOc1coc(CN2CCN(c3ccccc3)CC2)cc1=O | 0.2 | 6.3 | -3.6 | -3.5
Cc1cc(N2CCCC2)ccc1/C=C1\NC(=S)N(C)C1=O | -15.5 | -118.5 | 52.9* | -21.9
Cc1cc(C)cc(N=Cc2[nH]c3ccc(Br)c(Cl)c3c2O)c1 | 1.5 | -87.6 | 64.5* | -1.3
CCC(=O)Nc1cccc(-n2nnnc2SCC(=O)N2CCCCC2)c1 | 0.3 | -6.3 | 0.3 | -3.1
COc1ccc(C(=O)Nc2c(Cl)cc(Cl)cc2C(=O)N2CCOCC2)cc1 | -0.5 | 10.5 | 11.1 | -0.4
Cc1nn(C)c(C)c1CN(C)S(=O)(=O)c1ccc2ccccc2c1 | 0.9 | 1.0 | -0.3 | -8.0
Cc1ccc(C(=O)O)cc1-c1ccc(/C=C2\SC(=O)N(CC(=O)Nc3ccccc3)C2=O)o1 | 8.3 | 1.9 | 3.9 | 0.8
c1ccc2c(c1)CCCN2Cc1nnc2n1CCCCC2 | 21.0 | -53.6 | 36.7* | 5.2
O=S(=O)(O)c1cc(Cl)cc(N=Nc2ccc(O)cc2O)c1O | 83.9* | 15.1 | -29.9 | -2.2
Cc1cc(-c2cccs2)c2c(N)c(C(=O)c3ccc4c(c3)OCO4)sc2n1 | 12.6 | -20.0 | 9.6 | -1.7
SMILES | C-LANA FP | RTF Ca sens inh | RTF Ca sens act | Keap1 Nrf2 FP
Cc1ccc(S(=O)(=O)Nc2ccc3c4c(cccc24)CC3)c(C)c1 | -1.0 | 0.3 | 1.0 | -1.4
CC(=O)Nc1sc(/C(C#N)=C/c2ccc(Cl)c(Cl)c2)nc1-c1ccc(C)cc1 | 1.2 | -24.1 | 76.4* | -14.7
CC1CCN(C2=NC(=O)/C(=C/c3cccc(O)c3)S2)CC1 | -1.2 | -4.4 | -1.1 | -0.9
CCCCCCSc1ccc([C@@H]2[C@H]3C(=O)N(CC)C(=O)[C@H]3[C@]3(C(=O)OC)CCCCN23)cc1OC | -2.8 | -10.0 | 17.2 | -10.6
CCOC(=O)[C@H]1[C@H]2COc3ccccc3[C@@H]2N2C(=O)CN(Cc3ccc(C)cc3)C(=O)[C@@]12C | 60.6* | -61.9 | 19.1 | 7.9
COc1ccccc1OCC(O)CO (stereo unspecified) | -0.3 | 1.3 | 7.8 | -8.5
CN1c2ccccc2C(C)(C)C12CC(c1cccc(S(=O)(=O)N3CCCC3)c1)=NO2 (stereo unspecified) | -1.6 | -11.6 | -4.9 | 1.7
N#C/C(=C\c1ccc(N2CCCCC2)o1)C(=O)Nc1cccc(Br)c1 | -5.3 | -154.8 | 146.0* | -8.8
COc1ccccc1N1C(C)=CC(=C(C#N)c2nc3ccccc3s2)C=C1C | 2.1 | -44.2 | 52.9* | 1.5
CN1Cc2c(N)cccc2C(c2ccccc2)C1 (stereo unspecified) | 7.6 | -14.7 | 31.2*! | 2.7
COc1ccc(C(=O)c2sc3nc(C)cc(-c4cccs4)c3c2N)cc1 | 4.5 | -46.6 | 67.7* | -2.4
Cc1cccc(Nc2nc(N)c([N+](=O)[O-])c(NCc3ccccc3)n2)c1 | x | x | x | +
O=C(CCN1C(=O)/C(=C/c2ccccc2)SC1=S)NNC(=O)c1cccnc1 | -0.5 | -42.6 | 34.8* | 5.5
CC1=CC(=C(C#N)c2nc3ccccc3s2)C=C(C)N1c1ccc(F)cc1 | -2.9 | -6.7 | 110.3* | -1.8
Cc1cc(S(=O)(=O)NC2CCN(Cc3ccccc3)CC2)c(C)cc1Cl | 82.2* | -5.8 | 1.1 | -0.4
CC1C/C(=C/c2cccn2C)C(=O)/C(=C/c2cccn2C)C1 (stereo unspecified) | -7.2 | -410.0 | 375.5* | -16.0
Cc1ccc(O)c(N=Cc2cc(Cc3ccccc3)cc([N+](=O)[O-])c2O)c1 | -0.6 | 11.4 | -10.7 | -0.5
Cc1cc(C(=O)O)ccc1-c1ccc(/C=C2\SC(=O)N(CC(=O)Nc3ccc4c(c3)OCO4)C2=O)o1 | 10.5 | -1.6 | 46.0* | 13.5*
O=C(CC1C(=O)N(c2ccc(Cl)cc2)C(=S)N1CCc1ccncc1)Nc1ccc(F)cc1 (stereo unspecified) | 0.4 | 0.7 | 39.0* | -5.3
COc1cccc(=O)c2c(C)n(-c3cc(C)cc(C)c3)c(C)c12 | 1.9 | -3.1 | 3.4 | -4.7
N#CC1=C(N)SC(N)=C(C#N)C1Cc1ccccc1 | -4.9 | -73.2 | 42.9* | -24.0
O=C1OC[C@H](Cc2ccc3c(c2)OCO3)/C1=C\c1ccc2c(c1)OCO2 | 2.1 | 4.3 | 6.0 | -1.2
COc1ccc(-n2c(C)cc(/C=C3\SC(=S)N(Cc4ccco4)C3=O)c2C)cc1 | 2.7 | -26.8 | 31.1* | -4.8
CC(=O)Oc1ccc(N2C(=O)C3C(C2=O)C(C(=O)c2ccc(Cl)cc2)N2CCCC32)cc1 (stereo unspecified) | 9.4 | -39.0 | 44.6* | -7.7
N#CC1=C(N)SC(N)=C(C#N)C1CCc1ccccc1 | -4.5 | -55.1 | 39.1* | -21.2
CCOC(=O)/C(=C/C=C1\Sc2ccccc2N1CC)C(C)=O | -8.6 | -219.8 | 128.2* | -58.8
CCOC(=O)N/N=C/c1ccc(N(CC)CC)cc1O | 1.5 | 5.9 | -1.1 | 0.2
CCOC(=O)/C(=C\C=C1/Sc2ccccc2N1CC)C(C)=O | -48.1 | -206.2 | 245.4* | -129.1
C[C@@H]1NC(=O)[C@H](CCC(=O)O)NC(=O)c2cc([N+](=O)[O-])cc(F)c2NCCC[C@@H](C(N)=O)NC1=O | -0.8 | 11.8 | 0.0 | -2.4
CCCCC(=O)Nc1ccc(C(=O)Nc2ccc(OC)cc2[N+](=O)[O-])cc1 | 0.9 | -70.0 | 80.9* | -3.3
